Experimental findings from PubChem BioAssay AID743279 (National Center for Advancing Translational Sciences (NCATS), 2014) are described below.

Screen size: about 360,000 compounds; about 17,000 (4.7%) were called active. Roughly 5% stayed inconclusive and do not appear here. The sample as a whole holds a higher share of actives than the screen did. Values without a mark were called inactive. No stated cut-off is given here; in the data, active means activity change below about -50%; inconclusive means mostly about -30% to -49%; inactive means weaker than that.
On the % scale 0 is the no-effect control and ±100 the full control effect.

The assay is described as follows: qHTS for Inhibitors of Inflammasome Signaling: IL-1-beta AlphaLISA Primary Screen. To be noted: THP-1 LPS/ATP IL-1B secretion, 16 h; at 57.5 µM, active compounds read low. The gist of the method: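 Secreted IL-1B measured by AlphaLISA bead assay after 16 h compound exposure of THP-1 cells; compounds (final up to 57.5 uM) added 1 h before LPS (250 ng/mL) and ATP (1.25 mM) stimulation; lower signal means less secretion.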
A general note: Quantitative high-throughput screening tests each substance at several concentrations.
Regarding `CC1=C(C(=O)N2CCOCC2)CC(CC(=O)NCc2cccs2)C(=O)N1CCCN1CCCC1=O` (centres undefined), the activity change was 2.1%. To `S=C(c1ccccc1)N1CCCC1` belongs 9.49%.

Consider `Cc1ccc(-n2c(SCC(=O)N3c4ccccc4Sc4ccccc43)nnc2-c2ccncc2)cc1`, for which the activity change is -10.1%. To `COc1ccccc1-c1n[nH]nc1C1=CC(=O)CC(C)(C)C1` belongs -12.1%; to `O=C(COC(=O)Cn1cnc2ccccc2c1=O)NCc1ccccc1Cl`, 12.2%; to `Cc1c(C(=O)NCC(c2ccco2)N2CCCC2)oc2ccc(Cl)cc12` (centres undefined), -25.2%. To `CCCCN1Cc2c(nc3cc(-c4ccccc4)[nH]n3c2=O)C1=O` belongs 13%; to `CC(=O)N1CCN(Cc2cc(=O)oc3cc(C)ccc23)CC1`, 19.5%. With `CCN(/N=C/c1ccccc1)c1cc(=O)n(C)c(=O)[nH]1`, the activity change was 0%. Turning to `O=C(O)C1CCCN1c1nc(Cl)ccc1[N+](=O)[O-]` (centres undefined), the activity change is -1.43%. To `CC1=C(C(=O)N2CCOCC2)CC(CC(=O)NCc2cccc3ccccc23)C(=O)N1CCC1=CCCCC1` (centres undefined) belongs -8.18%. To `CC(C)(C)C1CCC(=O)N2CCC[C@]2(c2ccccc2)C1` (some centres undefined) belongs 0.891%. With `CCC(C)(C)n1nnnc1C(c1cccs1)N1CCN(c2nc3ccccc3s2)CC1` (centres undefined), the activity change is -62.8% (active). To `Cc1cccc(N(CC(=O)N=Nc2c(O)[nH]c3ccccc23)S(C)(=O)=O)c1C` belongs 19.5%; to `CN1CCN(S(=O)(=O)c2cccc(C(=O)Nc3cccc(S(N)(=O)=O)c3)c2)CC1`, 6.7%; to `COc1cccc(NC(=O)N(C)C[C@@H]2Oc3ncc(Br)cc3C(=O)N([C@@H](C)CO)C[C@H]2C)c1`, 2.84%. To `O=C1CC(c2ccccc2)=NN1c1ccc([N+](=O)[O-])cc1` belongs -62.7% (active). To `O=C1CCC/C=C\C[C@@H](CC(=O)N(CCO)Cc2ccccc2)C(=O)NCCO1` belongs 36.5%.

For `Oc1ccccc1-c1cc(-c2ccc(Cl)cc2)n[nH]1`, the activity change was -71.3% (active).

Regarding `O=C(Nc1ccc(N2C(=O)c3cccc4cccc(c34)C2=O)cc1)c1ccc(N2CCCCC2)c([N+](=O)[O-])c1`, the activity change is -6.25%. For the compound `CSCCC(C(=O)NC(C)(C)C)n1c(-c2ccccc2)nc2ccccc21` (centres undefined), the activity change is 15.5%. With `CC1CCN(C(=O)c2ccc(CSc3ccc(Cl)cc3)cc2)CC1`, the activity change is -51.2% (active). Consider `CCC(Sc1nncn1C)C(=O)Nc1nnc(-c2ccc(Cl)cc2)s1` (centres undefined), for which the activity change was -11%. To `CCNC(=O)C1(C)CCCN(Cc2noc(-c3ccccc3OC)n2)C1` (centres undefined) belongs -5.34%.

Take `COC(=O)C[C@H]1C=C[C@@H](NS(=O)(=O)c2ccc(C)cc2)[C@@H](CO)O1`: the activity change was 34.5%. To `CCCCc1nc(SCC(=O)Nc2nnc(C(C)C)s2)n[nH]1` belongs 10.5%; to `CCOC(=O)N1CCN(C(=O)C[C@@H]2C[C@@]3(C(=O)OC)CCCCC=C3N(CCC3=CCCCC3)C2=O)CC1`, -20.9%. To `CC(C)(C)c1ccc(S(=O)(=O)NC(=O)C2(C)CCN2C(=O)CC2CC2)cc1` (centres undefined) belongs -3.72%; to `O=C(c1cccs1)n1nc(NCc2ccccc2)nc1NCc1ccccc1`, -57.7% (active). To `C#CCOc1ccccc1/C=C1/C(=O)ON=C1C` belongs -15%. For the compound `C/C(CC(=O)Nc1cccc(F)c1)=N\NC(=O)C(=O)NC1CCCCC1`, the activity change is -10.5%.

As for `CCCCCOC(=O)c1ccc(N2C(=O)C3C4C=CC(C4)C3C2=O)cc1` (centres undefined), the activity change is -71.4% (active). To `C=CCc1ccccc1OCC(O)CN1CCN(CCO)CC1` (centres undefined) belongs 9.73%; to `Nc1nc(NCC2CCCO2)nc(Nc2ccccc2F)c1[N+](=O)[O-]` (centres undefined), 0%. To `COC(=O)C1=CO[C@@H](O[C@@H]2O[C@H](CO)[C@@H](O)[C@H](O)[C@H]2O)C2C1C[C@H](O)[C@@H]2C` (some centres undefined) belongs 15.4%; to `Cc1cccc(NC(=S)N2CCC(C(=O)c3ccc(F)cc3)CC2)c1`, -26.4%; to `Cc1ccc2c(c1)C1CN(C)CCC1N2C(=S)Nc1ccc(OC(F)F)cc1` (centres undefined), -62.4% (active). To `CC1(C)NC(=O)N(CC(=O)Nc2ccc(-c3ccccc3)cc2)C1=O` belongs 4.98%; to `Cc1ccc(-n2ncc3c(=O)n(-c4ccc(C)c(C)c4)c(-c4ccco4)nc32)cc1`, -18.4%.

As for `COc1ccccc1OCCNC(=O)C(CCSC)NC(=O)COc1ccccc1` (centres undefined), the activity change was -18.9%. To `COC(=O)c1ccccc1N=Nc1c(C)[nH][nH]c1=O` belongs 1.34%; to `CN(C(=O)CCN1C(=O)/C(=C/c2ccccc2F)SC1=S)C1CCS(=O)(=O)C1` (centres undefined), -99.1% (active). To `COc1ccc(NS(=O)(=O)c2ccc(O)c(C(=O)OCC(=O)NC3CCCCC3)c2)cc1` belongs 40.3%; to `COc1ccc(Cl)cc1-n1c(C)cc(C(=O)OCC(=O)N2CC(=O)Nc3ccccc32)c1C`, -23.3%; to `CCOc1ccc(NC(=O)CN(C)C(=O)CSc2ccccc2)cc1OCC`, 5.24%. To `OC[C@@H]1CN(Cc2ccc(Cl)cc2)C[C@H](n2cnc3c(NCc4ccncc4)ncnc32)O1` belongs -7%; to `Cc1ccc(C(=O)N/C(=C/c2ccc(-c3cccc([N+](=O)[O-])c3)o2)C(=O)NCCCN(C)C)cc1`, -105% (active); to `COc1ccc(OC)c(C(=O)NC2CCCc3c2cnn3-c2cc(C)cc(C)c2)c1` (centres undefined), -20.1%. With `O=C(CN1C(=O)NC2(CCc3ccccc32)C1=O)NC1CCCCC1` (centres undefined), the activity change was -10.5%. Turning to `CC(=O)c1cccc(-c2cnc3c(NC=O)cc(-c4ccc(N(C)C)cc4)cn23)c1`, the activity change is 51.7%. As to `O=C(/C=C/Sc1ncn[nH]1)c1ccc(Cl)cc1`, the activity change is -118% (active).

For the compound `COc1cc(OC)cc(C2=Cc3ccccc3C(CC(=O)c3ccco3)N2c2ccc(-c3cnc(OC)nc3)cc2)c1` (centres undefined), the activity change was 3.59%. To `O=C(Nc1cccc(F)c1)NC1CCCCCCC1` belongs -92.1% (active); to `NC(=O)c1ncn([C@@H]2O[C@H](CN=C3NS(=O)(=O)c4ccccc43)[C@@H](O)[C@H]2O)n1`, 21.3%; to `Cn1c(=O)n(C)c2cc(/C=N/NC(=O)c3cccc(Br)c3)ccc21`, -10.6%. Turning to `CCn1c(SCC(=O)Nc2nc(C)cs2)nnc1C(C)NC(=O)c1ccccc1` (centres undefined), the activity change is -6.67%. To `Cc1nc(N2CCC(C)CC2)c2c(C)c(C(=O)Nc3cc(F)ccc3C)sc2n1` belongs -93.6% (active); to `CC(NC(=O)COc1cccnc1[N+](=O)[O-])c1ccc(Cl)cc1Cl` (centres undefined), -26%. To `COC(=O)c1ccc2nc(-c3ccc(Cl)cc3)c(Cc3cccc(F)c3)n2c1` belongs 58.6%.
